Records with an inconclusive call do not appear. Unmarked numbers belong to inactive results. Activity calls are given as the source filed them. Calls follow the shape of the dose curve; as a rule, active = well fitted cell-killing curve with a large enough effect in the repeat runs (not every such curve was filed as active); inconclusive = weak or mixed curves, or effect the other way; inactive = no such curve, though single readings can be large or run the other way.
Test: qHTS assay to identify small molecule antagonists of the farnesoid-X-receptor (FXR) signaling pathway - cell viability counter screen (AID 743221); also: nearly all actives have a fitted effect of over 50% in size
Settings: FXR-bla HEK293T viability, CellTiter-Glo luminescence, 16 h; series mostly up to 62.6 µM; activity change, negative = cytotoxicity: at the top concentration
Source text: National Center for Advancing Translational Sciences [NCATS]
NIH Chemical Genomics Center [NCGC]
U.S. Environmental Protection Agency [EPA]
National Institutes of Environmental Health Sciences [NIEHS]
National Toxicology Program [NTP]
U.S. Food and Drug Administration [FDA]
The farnesoid-X-receptor (FXR), a nuclear hormone receptor, is highly expressed in liver, intestine, kidney and adrenal cortex. Natural ligands of FXR are the bile acids (Cholic acid, Chenodeoxy cholic acid etc). FXR is an important regulator of diverse metabolic pathways, including the bile acid homeostasis, lipid and glucose metabolisms. FXR regulates the expression of target genes by binding either as a monomer or as a heterodimer with the retinoid X receptor (RXR). Numerous studies have reported that FXR exerts protective function during cholestasis, diabetes, liver regeneration, and cancer. To identify compounds that inhibit FXR signaling, GeneBLAzer FXR-UAS-bla HEK 293T cell line (Invitrogen, Carlsbad, CA) containing a beta-lactamase reporter gene under the control of a UAS response element was used to screen the Tox21 10K compound library. The cytotoxicity of the Tox21 compound library against the FXR-bla cell line was tested in parallel by measuring the cell viability using CellTiter-Glo assay in the same wells.
Tox21 Assay Protocol Summary:
FXR-bla cells were dispensed at 5000 cells/5uL/well in 1536-well black wall/clear bottom plates using a Multidrop Combi (Thermo Fisher Scientific, Waltham, MA) dispenser. After the assay plates were incubated at 37 C and 5% CO2 for 5 h, 23 nL of compounds dissolved in DMSO, positive controls or DMSO only was transferred to the assay plate by a Pintool station (Kalypsys, San Diego, CA), followed by addition of 1 uL Chenodeoxycholic acid (50 uM, final concentration in the wells). The assay plates were incubated at 37C for 16 h. After 1 uL of LiveBLAzerTM B/G FRET substrate was added using a Bioraptr Flying Reagent Dispenser (FRD) workstation (Beckman Coulter, Indianapolis, IN), the plates were incubated at room temperature for 2 h, and fluorescence intensity was measured by an Envision plate reader (PerkinElmer, Shelton, CT). For cell viability readout that measures cytotoxicity, 4uL/well of CellTiter-Glo reagent was added into the assay plates using a Bioraptr FRD. After 30 min incubation at room temperature, the luminescence intensity in the plates was measured using a ViewLux plate reader (PerkinElmer).
% is scaled to controls: 0 for no effect and ±100 for the full control effect; potency is read from the fitted curve at half-maximal effect.

| Structure (SMILES) | activity change, negative = cytotoxicity | Potency |
| --- | --- | --- |
| Cn1sccc1=O | -7.83% | – |
| COc1ccc([C@@H]2Sc3ccccc3N(CCN(C)C)C(=O)[C@@H]2OC(C)=O)cc1 | -0.745% | – |
| CC(=O)N(O)CCCCCNC(=O)CCC(=O)N(O)CCCCCNC(=O)CCC(=O)N(O)CCCCCN | 11.2% | – |
| CC(C)CC=O | -3.63% | – |
| CC(=O)/C(C)=C/C1C(C)=CCCC1(C)C (stereo not given) | 5.6% | – |
| CC(C)(C)C1CCCCC1O (stereo not given) | -21.2% | – |
| NC[C@H]1O[C@H](O[C@H]2[C@H](O)[C@@H](O[C@H]3O[C@H](CO)[C@@H](O)[C@H](N)[C@H]3O)[C@H](N)C[C@@H]2N)[C@H](O)[C@@H](O)[C@@H]1O | -10.3% [at 5.95 µM] | – |
| CCCC(=O)OCC | 2.85% | – |
| Cc1cc(NC(=O)C(=O)O)cc(C)c1Oc1ccc(O)c2c1CCC2 | -7.78% | – |
| C#CCOC(=O)[C@@H](C)Oc1ccc(Oc2ncc(Cl)cc2F)cc1 | -2.38% | – |
| CCOC(=S)SSC(=S)OCC | 3.75% | – |
| CCN(CC)CCNC(C(=O)OCCC(C)C)c1ccccc1 (stereo not given) | -0.501% | – |
| Cc1ccc2c(ccc3ccccc32)c1 | -8.86% [at 81.1 µM] | – |
| CCCCC(CC)COCCCN (stereo not given) | -13.2% | – |
| CC1=CC(=O)/C(=C(/C)O)C(=O)O1 | 0.308% | – |
| O=[N+]([O-])c1cc[n+]([O-])cc1 | -14.5% | – |
| CN(c1nccc(=O)[nH]1)C1CCN(c2nc3ccccc3n2Cc2ccc(F)cc2)CC1 | 6.62% | – |
| COCCO | 1.93% | – |
| O=C(c1ccc(O)cc1)c1ccc(O)cc1 | -0.034% | – |
| Oc1ccc(C(O)CNCCCCCCNCC(O)c2ccc(O)c(O)c2)cc1O (stereo not given) | -1.77% | – |

| Structure (SMILES) | activity change, negative = cytotoxicity | Potency |
| --- | --- | --- |
| FC(F)(F)C(F)(F)C(F)(F)C(F)(F)C(F)(F)C(F)(F)CCI | 3.26% | – |
| CN1CCN(C2=Nc3ccccc3Sc3ccc(Cl)cc32)CC1 | -9.91% | – |
| Cc1ccc(C(N)=O)cc1N | -12.3% | – |
| Cc1ccc(C(=O)C(C)CN2CCCCC2)cc1 (stereo not given) | -0.155% | – |
| CCCCCC(CO)CCC (stereo not given) | -1.75% | – |
| CCCCCCCCCO | 15.4% | – |
| Cc1ccc(O)c([C@H](CCN(C(C)C)C(C)C)c2ccccc2)c1 | -18.9% | – |
| CC(C)c1ccccc1C(C)C | 5.18% | – |
| O=C(C(=O)c1ccc(Br)cc1)c1ccc(Br)cc1 | -0.89% [at 29.1 µM] | – |
| CCOC(=O)CC(C)C | 18.8% | – |
| O=C(O)Cn1c(C(=O)Nc2nc(-c3ccccc3Cl)cs2)cc2ccccc21 | 6.72% | – |
| CN(C(=O)CCCOc1ccc2[nH]c(=O)ccc2c1)C1CCCCC1 | 8.13% | – |
| CCN(CCO)CCCC(C)Nc1ccnc2cc(Cl)ccc12 (stereo not given) | 10.2% [at 5.95 µM] | – |
| CCN(CC)CCOc1ccc2c(c1)C(=O)c1cc(OCCN(CC)CC)ccc1-2 | – | 26.6 µM (active) |
| CCCCOC(O)CC (stereo not given) | -1.35% | – |
| N#CCCNCCC#N | 4.76% [at 81.1 µM] | – |
| O=C(O)COC(=O)Cc1ccccc1Nc1c(Cl)cccc1Cl | -1% | – |
| O=C(NS(=O)(=O)/C=C/c1cccs1)c1ccc(F)cc1Br | 1.16% | – |
| O=C1[C@H](CC[C@H](O)c2ccc(F)cc2)[C@@H](c2ccc(O)cc2)N1c1ccc(F)cc1 | -7.07% | – |
| CC(C)(C)c1cc(O)c(C(C)(C)C)cc1O | -20.2% | – |

Source: PubChem BioAssay (Tox21)
